About 13,000 (27%) of roughly 48,000 compounds showed an effect of 50% or more. This is one part of the list.
Tested on: Wolbachia pipientis
Test: Anti-Wolbachia Cell-Based Screen
Assay type: functional
Set-up: scale not given: in the data most compounds retested in dose-response had high values
Settings: 5 µM

| Structure (SMILES) | Percent Effect [%] |
| --- | --- |
| CCNc1ncc(C(=O)NCc2csc(C)n2)cn1 | -20.21 |
| CN(CCc1cn[nH]c1)C(=O)C1CC(=O)N(Cc2ccccn2)C1 (stereo not given) | 3.692 |
| Cc1cc(-c2ccncc2)ccc1OCC(N)=O | -1.496 |
| COCCN1C[C@@H]2CCCO[C@@H]2[C@H](NC(=O)c2cnccn2)C1.O=C(O)C(F)(F)F | -16.42 |
| COCc1cc(N(Cc2ccsc2)C2CC2)n2ncnc2n1 | -20.66 |
| NC(=O)C1CCN(C(=O)c2ccccc2OCc2ccccc2Cl)CC1 | 5.008 |
| O=C(CN1CCC(C(=O)c2cc(F)ccc2F)CC1)NC1CC1 | -20.5 |
| CC(c1nc(C2CC2)no1)N1CCN(CCc2ccncc2)CC1 (stereo not given) | -3.98 |
| CC(C)c1nc(CN(C)C(=O)c2cn3ccsc3n2)cs1 | 97.44 |
| COC1CCN(C(=O)C2CCCC2)CC(=O)N(C)c2ccccc21 (stereo not given) | 111 |
| CCc1nc2n(n1)CCCC2NC(=O)Nc1cc(OC)ccc1C (stereo not given) | 24.05 |
| CCc1nc2n(n1)CC(NCc1ccnc(-c3ccccc3)n1)CC2 (stereo not given) | 7.748 |
| O=C(CCc1cc2n(n1)CCCN(C(=O)c1cccnc1)C2)NC1CC1 | -4.751 |
| CC(C)(C)c1ncc2c(n1)CN(C(=O)c1ccncc1)C2 | 6.547 |
| Cc1cc(C)n(CC(=O)N2CCC(NS(C)(=O)=O)CC2)n1 | -12.4 |
| CN1C(=O)CCC12CCN(c1ccc(C#N)cn1)CC2.O=C(O)C(F)(F)F | 114 |
| Cc1csc(C2CCCN(C(=O)c3cnc[nH]3)C2)n1 (stereo not given) | -6.546 |
| CC(C)N(C)Cc1cnc2n1CCN(Cc1ccco1)C2.O=C(O)C(F)(F)F.O=C(O)C(F)(F)F | 165.9 |
| COC(=O)C(C)(C)NC(=O)c1cc(COc2ccccc2OC)[nH]n1 | -6.385 |
| CN(Cc1cn2c(n1)CN(Cc1ccc(F)cc1)CC2)Cc1ccco1.O=C(O)C(F)(F)F.O=C(O)C(F)(F)F | 12.2 |
| Cc1nn2c(N3CCC(C#N)CC3)cc(-c3ccccc3)nc2c1C | -8.665 |
| COc1ccc(S(=O)(=O)N2CCOC[C@H](Oc3cnccn3)C2)cc1 | -5.156 |
| Cc1cc(C2CCCN2Cc2nc(-c3ccco3)no2)on1 (stereo not given) | 9.843 |
| CC(Sc1nc(N)cc(N)n1)c1nc(C(C)(C)C)no1 (stereo not given) | 6.059 |
| O=C(N1CCOCC1)N1CCc2[nH]nc(COc3cccc(Cl)c3)c2C1 | 2.718 |
| COCC(=O)N1CCCC2(CCN(c3cncnc3)C2=O)C1 (stereo not given) | -8.381 |
| CCc1ncc(CNCc2cccnc2N(C)C)cn1 | 101.7 |
| Cc1cccc(N2CC[C@@H]3[C@@H](CO[C@H]3CNC(=O)c3ccco3)C2)n1 | -1.973 |

| Structure (SMILES) | Percent Effect [%] |
| --- | --- |
| CN1CCN(Cc2ccncc2)C(=O)C12CCN(Cc1ccsc1)CC2.O=C(O)C(F)(F)F.O=C(O)C(F)(F)F.O=C(O)C(F)(F)F | 58.8 |
| Cc1cc(C)n(-c2ccc(N3CCC4(CC3)OCC(C)O4)nc2)n1 (stereo not given) | 14.39 |
| Cc1cc(C)c2nc(CN3CCC(N4CCOC4=O)CC3)cc(O)c2c1 | -3.092 |
| CCNC(=O)NC[C@H]1Cn2c(-c3ccccc3)cnc2CO1 | -18.82 |
| CN(C)S(=O)(=O)c1ccc(CNC(=O)c2cn3c(n2)CNCC3)cc1 | -2.346 |
| O=C1CCNc2ncc(-c3ccccc3Cl)cc2CN1C1CC1 | 75.8 |
| CCCN(C(=O)c1ccccn1)c1nc2c(s1)CCc1c-2cnn1C | -6.785 |
| CCC(CN1CCCCC1)NC(=O)C1(c2cccc(F)c2)CC1.O=C(O)CC(O)(CC(=O)O)C(=O)O (stereo not given) | 128.4 |
| Cc1nn(C)c(C)c1CCC(=O)OCC(=O)N1CCc2sccc2C1 | -1.071 |
| CCc1nccn1C1CCCN(C(=O)Cc2ccc(OC)c(F)c2)C1 (stereo not given) | -2.667 |
| CCC(SC)C(=O)N1CCC(n2ccnn2)CC1 (stereo not given) | 9.459 |
| CNC(=O)Cc1ccccc1NC(=O)NCc1ccc(SC)cc1 | -2.376 |
| CN(CCCc1n[nH]c(N)c1C#N)C(=O)Nc1cc(Cl)cc(Cl)c1 | 9.984 |
| Cc1ccc(C(=O)N2CCN(S(C)(=O)=O)CC2)cc1N1CCNC1=O | 0.6513 |
| CC(C)N(C)Cc1cc(=O)n2c(n1)CN(C(=O)c1cnccn1)CCC2 | 114.9 |
| CO[C@@H]1CC[C@H]2[C@H]1OCCN2Cc1ccc(F)cc1.O=C(O)C(F)(F)F | 109.6 |
| CSc1ncc(C(=O)N2C[C@H]3CC[C@@H]2CN(S(=O)(=O)N(C)C)C3)cn1 | -20.31 |
| Cc1cc(CN(C)C(=O)CNS(=O)(=O)c2cccs2)no1 | -1.596 |
| NC(=O)CN1CCCN(C(=O)c2ccn(-c3cccc(F)c3)n2)CC1 | -12.78 |
| CCN1CCOC(CNCc2cnc(C(C)(C)C)s2)C1 (stereo not given) | 96.59 |
| Cn1ncnc1-c1ccnc(NCCCc2ccncc2)n1 | -3.782 |
| COc1ccc(CC(=O)NCCCc2nnc3nc(C)cc(C)n23)cc1 | 140.8 |
| Cc1cccc2c1cnn2CCCNC(=O)CCCC(=O)O | -9.765 |
| O=C(c1ncccc1O)N1CCN(Cc2ccco2)C(CCO)C1 (stereo not given) | -8.878 |
| CC1(C(=O)NCc2cccnc2Oc2ccc(F)cc2F)CCCNC1 (stereo not given) | -10.63 |
| CCc1csc(C2CCCN(C(=O)c3ccc(=O)n(CC)n3)C2)n1 (stereo not given) | 101.1 |
| Fc1ccc(-c2cnc(CNC3CCc4ncnn4C3)o2)cc1 (stereo not given) | 7.148 |

— ChEMBL document CHEMBL3988442, “University of Dundee, Small-Polar-MMV Screening Library” (2021)
